The values below come from PubChem BioAssay AID485270 (The Scripps Research Institute Molecular Screening Center, 2010).

Structures are written as SMILES. The whole screen tested about 330,000 compounds, of which about 5,800 (1.8%) were called active. No stated cut-off is given here; in the data, active means inhibition mostly above about 38% (no sharp cut-off); inactive means mostly below about 40%. The list comes from a sample in which actives are over-represented; it also holds similar structures and randomly drawn compounds.

In the experiment the target is Orexin/Hypocretin receptor type 1 (Homo sapiens) (UniProt O43613). The experiment is described as follows: blocks the human orexin 1 receptor (AID 485270).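 Further: 0% = agonist challenge alone and 100% = reference antagonist.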 To be noted: OX1R-expressing cells, FRET antagonist read-out; at 6.6 µM; active compounds read high.
Sequence of Orexin/Hypocretin receptor type 1 (Homo sapiens) (O43613 whole entry, looked up): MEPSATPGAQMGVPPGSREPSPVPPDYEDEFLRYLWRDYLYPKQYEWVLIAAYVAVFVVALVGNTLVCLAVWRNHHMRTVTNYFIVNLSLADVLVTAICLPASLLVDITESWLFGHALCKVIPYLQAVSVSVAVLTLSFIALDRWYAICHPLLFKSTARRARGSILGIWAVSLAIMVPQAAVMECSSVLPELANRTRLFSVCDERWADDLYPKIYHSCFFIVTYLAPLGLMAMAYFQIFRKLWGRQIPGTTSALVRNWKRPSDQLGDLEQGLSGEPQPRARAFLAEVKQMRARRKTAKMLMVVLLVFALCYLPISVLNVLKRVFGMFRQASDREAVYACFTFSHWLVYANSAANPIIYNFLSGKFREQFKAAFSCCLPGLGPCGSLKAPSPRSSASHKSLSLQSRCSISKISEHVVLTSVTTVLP
What is called inhibition is the relative decrease from the control value, in per cent. On to `Nc1ncnc2c1ncn2[C@@H]1O[C@H](CNCc2cccn2-c2nccs2)[C@@H](O)[C@H]1O`, for which the inhibition is 5.52% (inactive). In the case of `NC(=O)Nc1ccc(C(=O)OCC(=O)NC2CCCc3ccccc32)cc1` (configuration not stated), the inhibition was 19.8% (inactive).

For the compound `COc1cccc(NC(=O)C2c3cc(OC)c(OC)cc3C(=O)N(C)C2c2cccnc2)c1` (configuration not stated), the inhibition was 10.3% (inactive).

Turning to `Cc1nc2ccccc2n1CC(O)c1ccccc1` (configuration not stated), the inhibition was 17.1% (inactive).

Turning to `Cc1ccccc1-n1cc(CNC(=O)C2CCC(=O)N(C3CC3)C2)cn1` (configuration not stated), the inhibition was 15.2% (inactive). With `C=CCC[C@@H](Cc1ccc(F)cc1)C(=O)OC[C@H](Cc1c[nH]c2ccccc12)NC(=O)[C@@H](CC=C)CC(=O)N(CCO)Cc1ccccc1`, the inhibition was 7.48% (inactive). As for `O=C(Nc1ccc(-n2cccn2)cc1)C1CCN(Cc2ccsc2)CC1`, the figure is -0.73% (inactive); as for `COc1ccc(C(=O)O)cc1S(=O)(=O)NC1CCN(Cc2ccccc2)CC1`, 2.69% (inactive); as for `COc1ccc(NC(=O)Nc2cccc3cccnc23)cc1`, 40% (active). As for `Cc1cc(C)cc(NC(=O)CSCc2cnn(-c3ccccc3)c2-n2cccc2)c1`, the figure is 68.1% (inactive); as for `CC[C@]1(C(=O)OC)[C@H]2C(=O)N(C)C(=O)[C@H]2[C@H]2CN(C)C(=NCc3ccccc3)N21`, 2.73% (inactive); as for `O=C(Nc1ccc2nc3n(c(=O)c2c1)CCCC3)c1ccc(Cl)nc1`, 4.47% (inactive).

With `COC(=O)c1ccc(NC(=O)Nc2ccc(C)cc2)cc1`, the inhibition is 15.3% (inactive). On to `COc1ccc(NC(=O)CN2C(=O)CSc3ccc(S(=O)(=O)N4CCC(C)CC4)cc32)cc1`, for which the inhibition was 3.75% (inactive). As for `Cc1ccc2c(c1)NC(=O)[C@@]1(C)[C@@H](c3ccccc3)[C@H]3COc4ccc(Cl)cc4[C@@H]3N1C2=O`, the figure is 27.8% (inactive); as for `Cc1ccc(S(=O)(=O)N2[C@@H](c3cccc(Cl)c3)C(C(=O)O)=CC[C@H]2c2ccc(Cl)c(Cl)c2)cc1`, 81.4% (active). Regarding `CNc1ccc([N+](=O)[O-])cc1C(=O)O`, the inhibition is 17.5% (inactive). Take `N#CCCN(C(=O)COC(=O)c1ccc2c(c1)OCCO2)c1ccccc1`: the inhibition was 11% (inactive). Regarding `Cc1c(NC(=O)Nc2ccccc2Cl)sc(=S)n1C`, the inhibition was 12.2% (inactive).

As to `COc1ccc(Br)cc1CN(C)CC(=O)Nc1cc(Cl)cc(Cl)c1`, the inhibition was 22.9% (inactive). In the case of `CCNC(=O)CSc1nc(-c2ccccc2)cs1`, the inhibition is 16.1% (inactive). As for `O=C(c1ccc2c(c1)OCO2)N1CCOCC1`, the figure is 14.4% (inactive); as for `CC1CN(C(=O)c2ccccc2NS(=O)(=O)c2cccc([N+](=O)[O-])c2)CC(C)O1` (configuration not stated), 27.1% (inactive); as for `CCOc1cccc(/C=C/c2ccc3ccccc3n2)c1OC(C)=O`, 58.1% (inactive). As for `CC(C)(C)c1cnnn1-c1ccc([N+](=O)[O-])cc1`, the figure is 29.6% (inactive).

`O=C(COC(=O)c1ccccn1)NNC(=O)c1ccc([N+](=O)[O-])cc1`: the inhibition is 57.2% (active).

For `O=C(Nc1nnc(-c2ccccc2)o1)c1cccc(S(=O)(=O)N2CCOCC2)c1`, the inhibition was 13.1% (inactive). As for `O=C(NCc1ccc2c(c1)OCO2)c1c(-c2ccsc2)sc2ccccc12`, the figure is 35.8% (inactive); as for `CC(OC(=O)c1ccc([N+](=O)[O-])cc1)C(=O)NCC1CCCCC1` (configuration not stated), 18.2% (inactive).

`Cc1cccc(C(=O)OCC(=O)NC(C)C2CC3CCC2C3)c1O` (configuration not stated): the inhibition is 17.1% (inactive). With `c1ccc2c(CSCc3nc4ccccc4[nH]3)cccc2c1` the figure was 90.8% (active); with `CCOC(=O)C1Sc2[nH]c(=O)sc2C(c2ccc(Cl)cc2)C1C(=O)OCC` (configuration not stated), 49.6% (active); with `O=C1NC[C@@H](c2ccccc2)OC(=O)[C@H](Cc2ccc(F)cc2)CC/C=C/C[C@H]1CC(=O)N(CCO)Cc1ccccc1`, 28.2% (inactive).

For the compound `O=C(CCc1ccccc1)Nc1ncc([N+](=O)[O-])s1`, the inhibition was 52.7% (active). With `Cc1cc(CNC(=O)c2cccc([N+](=O)[O-])c2)c2ccccc2n1` the figure was 58.6% (inactive); with `CCN(C[C@H]1N[C@@](CC)(C(=O)OC)[C@H]2C(=O)N(Cc3ccccc3)C(=O)[C@@H]12)S(=O)(=O)c1ccc(C(F)(F)F)cc1`, 5.19% (inactive). With `Cc1sc(NC(=O)C2C3CCC(O3)C2C(=O)O)c(C(=O)OC(C)C)c1-c1ccc(Cl)cc1` (configuration not stated) the figure was 76% (active); with `Cc1ccc2cc(CCNC(=O)c3c(-c4ccccc4Cl)noc3C)c(=O)[nH]c2c1`, 6.94% (inactive). Regarding `C/C(=N\NC(=O)c1ccc2ccccc2c1)c1cccnc1`, the inhibition is 7.2% (inactive).

As for `Cn1nc(-c2ccc(Cl)cc2)c2cc(C(=O)NCc3ccco3)sc21`, the inhibition was 56.6% (active). In the case of `O=C(c1ccc(N2CCOCC2)c([N+](=O)[O-])c1)N1CCN(c2ccccc2F)CC1`, the inhibition is 7.32% (inactive).

For the compound `COc1cccc(NC(=O)NCc2ccc(F)cc2)c1`, the inhibition is -5.5% (inactive). As for `Cc1onc(-c2c(F)cccc2Cl)c1C(=O)OCC(=O)N1C(C)CCCC1C` (configuration not stated), the figure is 17.2% (inactive); as for `C=CCn1c(SCc2c(C(=O)OC)sc(N)c2C(=O)OC)nnc1-c1ccc(Cl)cc1`, 45.4% (active). Turning to `COc1ccc(CCNC(=O)COC(=O)c2cnc(Cl)c(Cl)c2)cc1`, the inhibition is 8.28% (inactive).

As for `Cc1cccc(NC(=O)c2sc3nc(N4CCOCC4)c4c(c3c2N)CCCC4)c1`, the inhibition was 4.35% (inactive). Regarding `CCOC(=O)C1C(c2ccc(Cl)cc2)NC(=S)NC1(O)C(F)(F)F` (configuration not stated), the inhibition was 2.06% (inactive). With `O=C(NCCc1c[nH]c2ccccc12)c1cc2ccccc2oc1=O` the figure was 1.13% (inactive); with `COc1ccc(CNC(=O)c2c(C)cc(=O)oc2C)cc1OC`, 8.87% (inactive); with `C=C(C)C(=O)Nc1cccc(C(C)=O)c1`, 8.59% (inactive). As for `CCCc1cc(=O)[nH]c(SCC(=O)Nc2ccc(C(=O)Nc3ccccc3OC)cc2)n1`, the figure is 14.2% (inactive). With `C=CCC[C@@H](Cc1ccc(F)cc1)C(=O)O[C@H](CNC(=O)[C@H](CC=C)CC(=O)N(CCO)Cc1ccccc1)c1ccccc1`, the inhibition was 13.9% (inactive). Regarding `Cc1nn(-c2ccccc2)nc1C(=O)OCC(=O)N1CCCCC1C` (configuration not stated), the inhibition is 8.79% (inactive). As for `COc1cc(S(=O)(=O)N2CCN(C(=O)C3CC3)CC2)ccc1NC(C)=O`, the figure is 10.5% (inactive); as for `Cc1cc(C(=O)Cn2cnc3cc([N+](=O)[O-])ccc3c2=O)c(C)n1CC1CCCO1` (configuration not stated), 53.2% (inactive); as for `COc1ccc(NC(=O)CSc2nnc(-c3cccs3)n2Cc2ccco2)cc1OC`, 41.6% (active). With `CC(=O)N1c2ccccc2N(Cc2ccc([N+](=O)[O-])cc2)C(=O)C1(C)C` the figure was 15.5% (inactive); with `Cc1oc2c(c1C(=O)N1CCOCC1)C(=O)c1ccccc1C2=O`, 90.1% (active); with `O=C(NNC(=O)c1ccc(Cl)nc1)c1ccc(Br)cc1`, 8.95% (inactive). With `Cc1n[nH]c(=O)c2c(NC(=O)CSc3cc(Cl)ccc3Cl)oc(C)c12` the figure was 15.7% (inactive); with `Cc1cc(-c2ccc(C)c(S(=O)(=O)Nc3ccc(S(N)(=O)=O)cc3)c2)on1`, 14.9% (inactive); with `Cc1ccc(N(CC(=O)Nc2cc(C)cc(C)c2)S(=O)(=O)c2cccc3nonc23)cc1`, 46.5% (active).

For `CC(=O)c1ccc2c(c1)OCCOCCOc1ccc(C(C)=O)cc1OCCOCCO2`, the inhibition is 0.66% (inactive). Consider `Cc1ccc(F)cc1NC(=O)CSCc1c(C)noc1C`, for which the inhibition is -1.27% (inactive). `CN(CC(=O)Nc1cccc2c1CCCC2)S(=O)(=O)c1ccc(Cl)cc1`: the inhibition was 3.84% (inactive). With `CC[C@]1(C(=O)OC)[C@H]2C(=O)N(Cc3ccccc3)C(=O)[C@H]2[C@H]2CN=C(SCc3ccccc3)N21` the figure was 9.69% (inactive); with `CCOc1ncccc1C(=O)Nc1ccc2c(c1)OCCO2`, 14.1% (inactive).

In the case of `O=C(NCc1ccccc1)c1onc(CSc2nc3ccccc3[nH]2)c1C(=O)NCc1ccccc1`, the inhibition is 71.2% (active). Regarding `Cc1ccc(C(=O)c2c(NC(=O)c3ccccc3)sc(C)c2C)cc1`, the inhibition was 21.9% (inactive). As for `Cc1cc(C(=O)NC2CCCc3c2cnn3-c2cccc(C)c2C)c(C)o1` (configuration not stated), the figure is 81% (active); as for `CN(C)C(=O)CCc1ccc2c3c([nH]c2c1)[C@]1(C)[C@@H](C(=O)N2CCOCC2)C[C@H](CC(=O)NCCc2ccccn2)C(=O)N1CC3`, 8.14% (inactive); as for `Cc1cc(OCCCC(=O)NCCN2C(=O)S/C(=C\c3cccnc3)C2=O)ccc1Cl`, 97.5% (active). In the case of `COc1cc2c(-c3ccc4c(c3)OCO4)c(-c3ccsc3)oc(=O)c2cc1OC`, the inhibition is 16.2% (inactive). As for `CCN(CC(=O)Nc1c(F)cccc1F)C(=O)c1ccc(Sc2nncn2C)c([N+](=O)[O-])c1`, the figure is 37% (inactive); as for `Cc1ccc(NC(=O)CSc2nnc(CNC(=O)c3ccccc3F)o2)cc1Cl`, 13.1% (inactive).

With `CCN(CC)c1ccc(NC(=O)c2ccc(Cl)nc2)cc1`, the inhibition is 17.1% (inactive). With `CC(C)(C)c1ccc(C(=O)NCC(=O)OCN2C(=O)c3ccccc3C2=O)cc1` the figure was -0.82% (inactive). Turning to `COc1ccccc1NC(=O)COC(=O)c1ccccc1SCC(=O)N1CCCC1`, the inhibition is 23.9% (inactive).

For `COc1cccc(CNS(=O)(=O)c2ccc3c(c2)CC(C)N3C(=O)C2CCC2)c1` (configuration not stated), the inhibition is 53.7% (active). Take `COc1cccc(/C=N/NC(=O)c2[nH]nc3c2CCc2ccccc2-3)c1O`: the inhibition was 75.7% (active).

Regarding `COc1cc(/C=C2\Oc3ccc(C#Cc4ccc(O)cc4)cc3C2=O)cc(OC)c1`, the inhibition was 2.43% (inactive).

For `COc1ccc(S(=O)(=O)N(C)C[C@@H]2Oc3ccc(NS(=O)(=O)c4cn(C)cn4)cc3C(=O)N([C@@H](C)CO)C[C@@H]2C)cc1`, the inhibition was 1.11% (inactive).

Consider `CC1CCCN(C(=O)CN2C(=O)c3ccccc3S2(=O)=O)C1` (configuration not stated), for which the inhibition was 1.18% (inactive). As for `COC(=O)c1ccc(/C=C/c2c(-c3ccc(OC)cc3)sc3ccccc23)cc1`, the inhibition is 5.48% (inactive). With `Cc1cccn2c(=O)c3cc(C(=O)NCCN4CCOCC4)c(=N)n(Cc4cccnc4)c3nc12` the figure was 69.1% (active); with `Cc1ccc(NS(=O)(=O)c2c(C)[nH]c(C)c2C(=O)N2CCCCC2)c(C)c1`, 21.7% (inactive). With `CN(C)/C=C(/C(=O)c1ccc(Cl)c(Cl)c1)c1nnnn1-c1ccccc1` the figure was 4.6% (inactive).
